Source: PubChem (National Center for Advancing Translational Sciences (NCATS))
An excerpt weighted towards active compounds, which were near 20% of everything screened.
Pf growth 48h – Primary qHTS for delayed death inhibitors of the malarial parasite plastid, 48 hour incubation; Potency, µM (top dose mostly 28.7 µM), without a hit: top-dose activity change, negative = inhibition, hits mostly inhibitors; actives 5.9% (n = 310,000); P. falciparum luciferase growth in erythrocytes, 48 h; further: potency means the concentration at half of the fitted maximal effect; on the % scale 0 is the no-effect control and ±100 the full control effect
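Parasite viability was followed by luminescence of a genomically integrated firefly luciferase. Cultures held 0.1% parasitemia at 2% hematocrit (final), incubated under 5% CO2 at 37 C.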
Shiga inhibitor – A qHTS for Small Molecule Inhibitors of Shiga Toxin; actives 9.2% (n = 290,000); Vero cells, Shiga toxin protein synthesis inhibition reporter; AID 2315, 2010; inhibition, % at 38.7 µM; in the data active means inhibition mostly above about 28%, no sharp cut-off; inactive means mostly below about 43%; further: 0% is about no effect
Pf growth 96h – Primary qHTS for delayed death inhibitors of the malarial parasite plastid, 96 hour incubation | P. falciparum luciferase reporter growth, 96 h | Potency, µM (top dose mostly 28.7 µM), for inactives: at the top dose activity change, negative = inhibition, hits mostly inhibitors | actives 6.9% (n = 320,000); further: potency means the concentration at half of the fitted maximal effect; on the % scale 0 is the no-effect control and ±100 the full control effect
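Delayed-death screen, second-generation endpoint: infected erythrocytes, 2% hematocrit, 0.05% parasitemia final; 96 hours at 37 C, 5% CO2; luciferase detection reagent; luminescence decrease equals reduced growth.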
CHX counter – Cycloheximide Counterscreen for Small Molecule Inhibitors of Shiga Toxin. actives 12% (n = 300,000). max response, %. cell reporter, cycloheximide protein synthesis inhibition counterscreen; in the data active means max response mostly above about 13%, no sharp cut-off; inactive means mostly below about 14%; further: read at 38.3 µM for the half of the compounds with a filed dose; 0% is about no effect
HCMV inh – qHTS Assay for inhibitors of the human cytomegalovirus (HCMV) | activity change, negative = inhibition, % at 57.5 µM | actives 4.5% (n = 410,000) | HFF cells, HCMV-luciferase reporter, 72 h; stronger effect = lower value; in the data active means activity change below about -60%; inconclusive means no clear call, values can overlap the other calls; inactive means above about -39%; further: on the % scale 0 is the no-effect control and ±100 the full control effect
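Compounds were evaluated in HFFs infected with an HCMV luciferase reporter virus (MOI 1 PFU/cell). Luciferase in lysates collected 72 h post infection served as the replication measure.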
The depositor's hits bear a star; i = inactive; ? = inconclusive; · = no result shown. Unless noted, the call rests on the fitted dose curve; in most records, active means well fitted inhibition curve with a large enough effect; inconclusive means small, poorly fitted or top-dose-only effect, or another doubt; inactive means no such curve, though single readings can be large or run the other way.

SMILES | Pf growth 48h | Shiga inhibitor | Pf growth 96h | CHX counter | HCMV inh
CCOc1ncccc1C(=O)Nc1ccc(C)c(S(=O)(=O)N2CCCCCC2)c1 | 13µM* | · | ? | · | -15
COc1cccc(CC(=O)Nc2nc3ccccc3[nH]2)c1 | 36% | 65 | -3% | 24* | 29
COc1cc(NC(=O)c2cc3c(Cl)nc4ccccc4c3s2)cc(OC)c1OC | 0.83µM* | -12 | ? | 6 | -1
CCCc1cc(=O)[nH]c(SCC(=O)NC2CC2)n1 | · | · | · | · | 49
COc1ccc(N(Cc2cc3cc(OC)ccc3[nH]c2=O)S(=O)(=O)c2ccc(NC(C)=O)cc2)cc1 | 2.3µM* | -16 | 9.3µM* | -4 | -19
COc1ccc(-c2nc(-c3ccc4c(c3)OCO4)[nH]c2-c2ccc(OC)cc2)cc1 | ? | -7 | 57% | 5 | -102*
COc1ccc(CCNC2=CC(=O)N(c3ccc(F)cc3)C2=O)cc1 | 1% | -6 | 3.3µM* | 6 | -5
CSc1ccccc1NC(=O)c1cc(CC(C)C)on1 | 116% | 69* | 23% | 62* | 10
Cc1[nH]n(-c2cccc(Cl)c2)c(=O)c1C=NC12CN3CN(CN(C3)C1)C2 | 0% | -3 | 42% | -1 | 65
C=CCn1c(SCC(=O)NC2CCCC2)nc2scc(-c3ccco3)c2c1=O | ? | 7 | 5% | 7 | 12
COc1ccc(S(=O)(=O)n2oc(=O)cc2-c2ccccc2)cc1 | 13% | 18 | · | 8 | 13
Cc1nn(CC2CC2)c(=O)n1-c1ccc(F)cc1 | 0% | -6 | 0% | 9 | -32
CCC(C)(C)NC(=O)Cc1ccc(C)cc1 | · | 83* | 5% | 21* | -20
COC(=O)CCN(c1ccccc1)S(=O)(=O)c1cc(-c2cc(C)no2)ccc1C | ? | 26 | 11% | 21 | -31
O=C(Nc1ccccc1Cl)c1ccc([N+](=O)[O-])o1 | -30% | 110* | 166% | 60* | -101*
CC(C)NC(=O)N1Cc2cc(C(=O)NC3CCCCC3)nc(-c3cccc(-c4cccnc4)c3)c2[C@@H]1CCO | · | · | · | · | -32
Cc1ccc(NC(=O)Cn2c(=O)ccc3cc(S(=O)(=O)N4CCC(C)CC4)ccc32)cc1C | · | · | · | · | 11
COCc1cc(/C=N\NC(=O)COc2ccccc2)ccc1OC | 13% | 1 | -13% | -1 | 14
CC(=O)Nc1ccc(OC(C)=O)cc1 | -3% | · | -14% | · | ·
CC(C)C[C@H](NC(=O)c1nc[nH]c1C(=O)NCC(=O)OCc1ccccc1)C(=O)OCc1ccccc1 | 4.7µM* | 15 | ? | -1 | 27
COC(=O)c1ccccc1NC(=O)Nc1cc(C(C)(C)C)on1 | 25% | 34 | -12% | 40* | -6
CN(C)CCCN(C(=O)c1ccc([N+](=O)[O-])s1)c1nc2cc3c(cc2s1)OCCO3 | 22% | 20 | 13% | 12* | 9
CCOc1ccc(-c2nc(Cn3c(=O)cc(C)c4c(C)nn(-c5ccccc5)c43)c(C)o2)cc1 | · | · | · | · | 47
O=C(Nc1cccs1)Nc1nnc([C@@H]2C[C@H](O)[C@@H](CO)O2)s1 | · | · | · | · | 0
Cn1cc(C(=O)N2CCc3ccccc3C2)c(=O)c2cc(S(=O)(=O)N3CCCCC3)ccc21 | -17% | -16 | 3.7µM* | -2 | ·
SMILES | Pf growth 48h | Shiga inhibitor | Pf growth 96h | CHX counter | HCMV inh
Cc1ccc2c(Cl)c(C(=O)Nc3ccc4c(c3)OCO4)sc2c1 | 0% | 91* | 0% | 19* | 10
COCCSc1nnc(NC(=O)C2CC(=O)N(CCc3ccc(F)cc3)C2)s1 (stereo unspecified) | ? | -1 | ? | -4 | -18
S=C(Nc1cccc(Cl)c1Cl)Nn1cnnc1 | 4% | -10 | 2.3µM* | -5 | 5
C=CCNC(=O)C(=O)Nc1ccc2c(c1)N(S(=O)(=O)c1cccs1)CCC2 | ? | · | ? | · | -9
Cc1ccc(C(=O)Nc2nc3ccccc3s2)s1 | -101% | 32 | 44% | 52* | 34
COCCn1c(CNC(=O)c2cccc(N(C)C)c2)nc2cccnc21 | · | · | · | · | -14
N=c1c2c(-c3ccccc3)c(-c3ccccc3)n(Cc3ccccc3)c2ncn1CCCn1ccnc1 | 0.93µM* | -11 | 1.3µM* | -3 | -74*
Cc1ccc(C(=O)O)c(C(=O)Nc2nc3ccccc3s2)c1 | · | -2 | 34% | 2 | 41
C/C(=N\NC(=O)c1nn(C)cc1Br)c1ccc(NC(=O)c2ccncc2)cc1 | 1% | 105* | 4.1µM* | 59* | 66
Cc1cc(F)ccc1C(O)c1ncc(-c2ccccc2C(F)(F)F)[nH]1 (stereo unspecified) | · | · | · | · | 51
Cc1cccc(NC(=O)c2ccc(NC(=O)c3ccccc3Br)cc2)c1 | -13% | 37 | -19% | 20* | -26
Cc1oc2c(C)c3oc(=O)c(CCC(=O)NCCCn4ccnc4)c(C)c3cc2c1C | 13µM* | 6 | ? | -4 | -37
CCc1nc2ccc(C(=O)NCCCn3ccnc3)cn2c1N(C)Cc1ccc(Cl)cc1 | · | · | · | · | -13
O=S(=O)(c1cccs1)N1CCN(S(=O)(=O)c2cccs2)CC1 | 17% | 4 | ? | -2 | -16
NNC(=O)c1cccc(O)c1 | 33% | 58* | 42% | 67* | 11
COc1ccc2nc(SCC(=O)c3ccco3)[nH]c2c1 | 112% | 63* | 191% | 48* | 19
CC1CCN(C(=O)COC(=O)c2ccc3c(c2)C(=O)N(Cc2ccco2)C3=O)CC1 | 2% | · | 40% | · | -16
O=C(CNC(=O)c1ccccc1Br)N/N=C/c1cccnc1 | 20% | 22 | 20% | -1 | -24
CC(C)(C)N=C1NN=C(c2ccc(S(=O)(=O)N3CCCCC3)cc2)CS1 | 3.7µM* | · | ? | · | -7
COc1ccccc1OCCOC(=O)Nc1ccccc1 | 31% | 26* | 8.3µM* | 13* | -15
CN1CCN(c2ccc(S(=O)(=O)N3CCOCC3)cc2NC(=O)C2CCCCC2)CC1 | · | · | · | · | 0
CSc1nc(Sc2ccccc2)c2ccccc2n1 | -19% | -1 | -8% | 1 | -20
Cc1cc(C)c(C#N)c(SCc2nnc(-c3ccccc3)o2)n1 | -14% | 92* | ? | 40* | -93*
O=C(c1ccccc1)c1nn(-c2ccccc2)c(=O)cc1C(F)(F)F | 91% | 27 | 0% | 17* | -67*
COc1ccc2c(c1)[C@H]1[C@H](CO2)[C@H](c2ccccc2)[C@]2(C)C(=O)N[C@H](C)C(=O)N12 | 5% | · | ? | · | -20
